According to ChEMBL document CHEMBL3988442, “University of Dundee, Small-Polar-MMV Screening Library” (2021):
The campaign covered roughly 48,000 compounds. About 13,000 (27%) showed an effect of 50% or more. The list shows a part of the results.

system: Wolbachia pipientis; assay: Anti-Wolbachia Cell-Based Screen; assay type: functional; set-up: scale not given: in the data most compounds retested in dose-response had high values; conditions: 5 µM

Row | Compound | Percent Effect [%]
1 | COc1ccc(-n2nnc(C(=O)NCC3CCCCC3)n2)cc1 | -6.383
2 | CN(C)C(=O)N1C[C@@H]2CC[C@H](C1)N(Cc1nnc(-c3ccccc3)o1)C2 | 137.1
3 | COCCN1CCC2(CC1)CN(C(=O)C1CC1)c1ccc(F)cc12.O=C(O)C(F)(F)F | -7.452
4 | CC(=O)Nc1nc(C(=O)N2CCCCC2Cn2cc(C)cn2)cs1 (stereo unspecified) | 67.59
5 | Cc1c(C(=O)N2CC(O)C2)nnn1-c1cccc2cnccc12 | -2.34
6 | CCc1nc(CN(C)C2CCN(CCNS(=O)(=O)CC)C2)no1 (stereo unspecified) | 8.032
7 | CCNC(=O)N1C[C@@H]2OCC(=O)N(CC3CC3)[C@@H]2C1 | -6.422
8 | CCN(C(=O)CS(=O)(=O)Cc1cc(Cl)c2c(c1)OCCCO2)C1CC1 | 3.578
9 | CN1CCN(c2cc(NC(=O)Cn3ccc4ccccc43)ncn2)CC1 | -1.04
10 | Cc1cccc(N(CCC(N)=O)CC(=O)Nc2cc(Cl)ccc2Cl)c1 | -1.848
11 | CCC(CO)N(Cc1ccccn1)C(=O)c1ccc(F)c(F)c1 (stereo unspecified) | -4.122
12 | Cc1nc(C)n(CC2CN(CC(=O)NC3CCCC3)CCO2)n1 (stereo unspecified) | 112.4
13 | Cc1nc(C2CCCN(C(=O)C(C)(C)n3cc(Cl)cn3)C2)no1 (stereo unspecified) | -4.996
14 | CN(Cc1nc(Cc2cccc(C(F)(F)F)c2)no1)C(C1CC1)C1CC1 | 104.1
15 | COCCN(Cc1ccco1)Cc1nc(-c2ccccc2)no1 | 2.564
16 | CS(=O)(=O)N1CC2(CCCN(CC3CC3)C2)Cc2ccccc21 (stereo unspecified) | 118.5
17 | C[C@@H]1CN(S(=O)(=O)N2CCCC2)C[C@@]1(O)C1CC1 | -6.629
18 | Cc1c(Br)cccc1CNC1(CCO)CCOCC1 | -8.762
19 | Cc1cccc(OCCNC(=O)Cn2ccc(C)cc2=O)c1 | 104.8
20 | CCC1CN(C(=O)c2cnc(-c3cnn(C)c3)s2)CCO1 (stereo unspecified) | -21.53
21 | Cn1cnnc1C1CCCN(C(=O)NCc2ccccn2)C1 (stereo unspecified) | 107.2
22 | CCS(=O)(=O)NCCNC(C)(C)c1nc(C)cs1 | -9.016

Row | Compound | Percent Effect [%]
23 | O=C(O)CSc1nnc(-c2ccn[nH]2)n1-c1cccc(C(F)(F)F)c1 | -2.54
24 | Cn1cc(CN2CCOC[C@H]2c2nc(C(C)(C)C)co2)c2ccccc21 | -4.393
25 | CCc1nnc(CN2CCN(c3cccc(OC)c3)C(=O)C2)o1 | 104.5
26 | CCS(=O)(=O)N1CC[C@@H]2[C@H](CC1)N(CC(C)C)CCS2(=O)=O.O=C(O)C(F)(F)F | -5.407
27 | CN1CCOC(C(=O)Nc2ccc3c(c2)nc(C2CC2)n3C)C1 (stereo unspecified) | -8.812
28 | CCN1C[C@H]2C3(CCN(C(=O)NC(C)C)CC3)CC[C@@]2(C(=O)N(C)C)C1.O=C(O)C(F)(F)F | -2.762
29 | CCn1c(Cn2ccnc2)nnc1C1CCN(Cc2ccc(C)o2)CC1 | -1.566
30 | O=C(O)c1cccnc1CN1CCCCC1CCc1cccc(O)c1 (stereo unspecified) | 117.3
31 | CC(=O)NCc1ccc(-n2ccnc2C)nc1 | 28.24
32 | CCc1nnc2n1CCN(C(=O)c1ccc3c(c1)NC(=O)CO3)C2 | -1.668
33 | CCn1cc2c(n1)CN(Cc1ccc(C)o1)CC2COCC1CC1.O=C(O)C(F)(F)F (stereo unspecified) | 26.1
34 | Cc1nc(C2CCN(S(=O)(=O)c3ccc4c(c3)CCO4)CC2)n[nH]1 | 0.09354
35 | Cc1ccc(C)c(-n2cc(CN3CC[C@@H](O)C3)c(-c3ccccc3)n2)c1 | 7.715
36 | Cc1nn(C)cc1C(C)Nc1ncc(C(N)=O)cc1Cl (stereo unspecified) | -11.95
37 | CC(C)CN1CC[C@@H]2[C@H](CC1)N(S(C)(=O)=O)CCS2(=O)=O.O=C(O)C(F)(F)F | 96.88
38 | CCN1C[C@@H]2CN(S(=O)(=O)c3cccs3)C[C@@H]2C1=O | -17.06
39 | Cc1nc(CN2CCN(c3cncc(Cl)n3)CC2)no1 | 85.67
40 | CC(C)OC[C@H]1CCC[C@]12CN(C(=O)C1CCOCC1)CCO2 | 106.2
41 | Cn1ccc(C(=O)N2CCC(c3cc(CCO)n(C)n3)C2)n1 (stereo unspecified) | 79.61
42 | Cc1noc([C@@H]2C[C@H]3CN(Cc4scnc4C)C[C@H]3O2)n1.O=C(O)C(F)(F)F | -4.188
43 | CCNc1ncnc2c1CN(C1CCCNCC1)C(=O)CN2C (stereo unspecified) | 112.3
44 | COc1cccc2c(=O)n(Cc3cc(C4CC4)[nH]n3)cnc12 | 104.8

Row | Compound | Percent Effect [%]
45 | Cc1nc(C)n(CC2CCCCN2CCCS(N)(=O)=O)n1 (stereo unspecified) | -48.39
46 | CCCN(CCC)C1(Cc2cc(-c3cccc(O)c3)on2)COC1 | -7.184
47 | Cc1ccc(N2CCCC(N(C)c3ncnc4c3CCC4)C2)nn1 (stereo unspecified) | 40.92
48 | CC(C)(C)Cc1nnc(NCc2cccc(C#N)c2)o1 | -57.27
49 | CC(C)c1nn2c(-c3cnn(C)c3)nnc2s1 | 112.2
50 | Cc1ccc(=O)n(CC2(O)CCN(Cc3ccsc3)CC2)n1 | -12.71
51 | CCOc1ccc(C(=O)N2CCCC2c2cnn(C)c2)cn1 (stereo unspecified) | 110.2
52 | COc1ccc(CN2CCSCC2)c(OC)c1 | -5.529
53 | O=C(c1cc(F)ccc1F)C1CCN(C(=O)c2cccnc2O)CC1 | -3.966
54 | COc1ccc(CNCCc2cccc(C(N)=O)c2)cc1C | -2.965
55 | CCOc1ccccc1C(=O)N1CCn2c(nnc2C(F)(F)F)C1 | -4.293
56 | COCCNC(=O)[C@@H]1CC[C@@H]2[C@@H](CCN2Cc2cnn(C)c2)O1 | -9.722
57 | CC(NC(=O)NCCCn1ccnc1)c1ccc2c(c1)OCCCO2 (stereo unspecified) | -3.282
58 | O=C(NC1CC1)[C@@H]1C[C@@H]2CCN(Cc3ccccc3)C[C@H]2O1.O=C(O)C(F)(F)F | -0.327
59 | CCC(C)(C)NC(=O)c1scnc1Cl | 6.107
60 | O=C1CC(C(=O)NCc2ccccc2Oc2ccccc2F)CCN1 (stereo unspecified) | 91.68
61 | Cc1cnc(CNC(=O)CCCn2cnc3ccccc3c2=O)cn1 | 123.4
62 | CC(C(=O)N1CCOCC1)n1nc(-c2cccs2)cc(N)c1=O (stereo unspecified) | 87.73
63 | COCCNC(=O)[C@H]1CC[C@@H]2[C@@H](CCN2S(C)(=O)=O)O1 | -5.573
64 | O=C(O)C(F)(F)F.O=C1CC[C@H]2[C@H](CCN2S(=O)(=O)C2CC2)N1CCN1CCCC1 | 79.45
65 | Cc1noc(NCc2cn(C)nc2-c2ccncc2)n1 | 86.63
66 | Clc1ccc(OCCNC2(c3ccc(Br)cc3)CCOCC2)cc1 | 18.48

Row | Compound | Percent Effect [%]
67 | CC(C)N(Cc1ccccc1)C(=O)NCCNC(=O)c1cccnc1 | -12.62
68 | O=C(c1cccc2c1OCCO2)N1CCCC(n2cccn2)C1 (stereo unspecified) | 108.1
69 | O=C(COCc1ccccc1)Nc1ccccn1 | -24.26
70 | COC[C@@]12CCC[C@@H]1CN(C(=O)N1CCCC1)C2 | 106.2
71 | N[C@@H]1CC[C@H](C(=O)NCCc2nc(-c3ccccc3)cs2)C1 | 11.72
72 | CS(=O)(=O)NC[C@]12COC[C@H]1CN(C(=O)C1CC=CC1)C2 | 99.92
73 | CCN1CCCC(O)(CNCc2ccccn2)C1 (stereo unspecified) | -18.44
74 | CN(C)C(=O)C1CCN(C2CCN(CC3CC3)CC2)CC1.O=C(O)C(F)(F)F.O=C(O)C(F)(F)F | 109
75 | CC1CCC(N2CCC(NS(=O)(=O)CCCF)CC2)CC1 (stereo unspecified) | -1.792
76 | CCC(=O)N1Cc2nnc(C3CCOCC3)n2C(Cc2c[nH]cn2)C1 (stereo unspecified) | -1.737
77 | COc1ccc(O[C@H]2COCCN(Cc3cccc4c3OCO4)C2)cc1 | -9.045
78 | Cc1ccccc1CN(Cc1ccncc1)CC(C)C | -4.812
79 | Cn1cnnc1C1CCCN(C(=O)c2cnc3ccccc3n2)C1 (stereo unspecified) | -5.928
80 | CCc1ccc2occ(CC(=O)N3CCC4(CCCN(C)C4=O)C3)c2c1 (stereo unspecified) | -37.19
81 | O=C(Nc1cccc(N2CCN(CC3CC3)CC2)c1)C1CCCO1 (stereo unspecified) | -16.14
82 | CN1CCOCC12CCN(Cc1nccs1)CC2 | 7.326
83 | Cc1noc(C)c1CNC(=O)N1CCN(Cc2cscn2)CC1 | -4.059
84 | CCN1CC(C(=O)NC(C)(C)CNC(=O)OC(C)(C)C)CC1=O (stereo unspecified) | -0.2967
85 | CCn1c(CC2CCN(C(=O)C3CCOC3)CC2)nn(C)c1=O (stereo unspecified) | 3.513
86 | CN(Cc1ccsc1)C(=O)c1cccc(F)c1 | 7.751
87 | Cn1cnnc1C1CCCN(C(=O)Cc2ccc3c(c2)OCCO3)C1 (stereo unspecified) | 17.9
88 | CNC(=O)CN(C)c1nc(-c2ccncc2)nc2c1CCN(C(C)=O)C2 | -5.976

Row | Compound | Percent Effect [%]
89 | CS(=O)(=O)c1ccc(CNC2CCCN(c3cccnn3)C2)cc1 (stereo unspecified) | 6.689
90 | COC(=O)c1ccc(N2CCN(CC(=O)NC(N)=O)C(C)C2)cc1 (stereo unspecified) | 126.9
91 | O=C(N[C@@H]1CCN(c2nccc3ccccc23)C[C@H]1O)c1cnccn1 | -5.026
92 | CC(C)CN1CC(c2nc(-c3ccsc3)c[nH]2)CC1=O (stereo unspecified) | -7.374
93 | COCC(=O)N1CCC2(CC(=O)N(c3cccc(F)c3)C2)C1 (stereo unspecified) | -16.31
94 | Cc1ccc(C(=O)NCCN2CCOCC2)cc1N(C)S(C)(=O)=O | -26.4
95 | Cc1ccccc1-n1ccc2nc(N3CCCC3)ncc2c1=O | -4.338
96 | Cc1cc(O)nc(C2CCCN(CCO)C2)n1 (stereo unspecified) | 175.9
97 | CCOC1COC2(CCN(CC3CCOCC3)CC2)C1.O=C(O)C(F)(F)F (stereo unspecified) | 102.9
98 | Cc1ncsc1CN(C)C(=O)CC1CCOc2ccccc21 (stereo unspecified) | 5.103
99 | CS(=O)(=O)CCN1CCC2(CCCN(C3CCOCC3)C2=O)C1 (stereo unspecified) | -2.931
100 | CCCN1CCC(CC(=O)N2CC(C)(C)[C@@](C)(O)C2)CC1 | 2.3
101 | CC(C)OCCN(Cc1cccc(O)c1)C1CCC(O)CC1 (stereo unspecified) | -9.741
102 | COCCNC(=O)C1(c2ccccc2C)CCOCC1 | 3.195
103 | Cc1cccc(C2CCCN2C(=O)CN(C)S(C)(=O)=O)c1C (stereo unspecified) | -12.58
104 | O=C(CCn1cccn1)N1C[C@@H]2CC[C@H](C1)N(Cc1ccccn1)C2=O | 2.815
105 | Cc1n[nH]c(C2CN(CCNC3CCCCC3)CCO2)n1 (stereo unspecified) | 13.35
106 | CN(CCc1ccccn1)Cc1nccn1Cc1ccccc1 | 8.438
